# Laboratory results from PubChem BioAssay (NCATS).
# “And” between values parts separate entries of the source, which are not always exact repeats. Equal values may be shown once. Inconclusive results are not listed. A call without a number means that no potency is given here. Some compounds were tested as several samples or in several runs, with calls that do not always agree. Values without a mark were called inactive. The source made the active and inactive calls. The call rests on the fitted dose curve; in most records, active means well fitted curve in the direction sought with a large enough effect; inconclusive means small, poorly fitted or top-dose-only effect, or another doubt; inactive means no such curve, though single readings can be large; an effect the other way counts as inactive or inconclusive.
# What was measured:
# MKL-1 = test: qHTS assay to identify novel small-molecules to repurpose for Merkel cell carcinoma treatment (AID 1296009); details: MCC and control cell lines, CellTiter-Glo viability, 72 h; series mostly up to 46 µM; further: nearly all actives have a fitted effect of over 60% in size; further: potency means the concentration at half of the fitted maximal effect
# Procedure, shortened: (§1)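 Viability readout: ATP luminescence (CellTiter-Glo) after 72 hr drug exposure at 37 degree celsius. Dose-response format was 8 points for NPC and 11 points for MIPE; data normalized to in-plate controls.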
# MKL-2 = test: as above; details: MCC and control cell lines, CellTiter-Glo viability, 72 h; series mostly up to 46 µM
# Procedure, shortened: as §1
# NIH3T3 = test: as above; details: MCC and control cell lines, CellTiter-Glo viability, 72 h; series mostly up to 44.8 µM
# Procedure, shortened: as §1
# UISO = test: as above; details: MCC and control cell lines, CellTiter-Glo viability, 72 h; series mostly up to 46 µM
# Procedure, shortened: as §1
# WaGa = test: as above; details: MCC and control cell lines, CellTiter-Glo viability, 72 h; series mostly up to 46 µM
# Procedure, shortened: as §1
# C33A = test: Primary qHTS to identify gynecologic anti-cancer compounds using libraries of approved drugs and bioactive compounds (AID 1345084); details: Gynecologic cancer cell panel viability, ATPlite luminescence, 48 h; series mostly up to 57.5 µM; further: nearly all actives have a fitted effect of over 55% in size
# Procedure, shortened: (§2)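 In this quantitative HTS, cell killing is estimated from loss of ATP-dependent luciferase light. Cells see five compound concentrations over a 48 h exposure.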
# CAOV3 = test: as above; details: Gynecologic cancer cell panel viability, ATPlite luminescence, 48 h; series mostly up to 57.5 µM
# Procedure, shortened: as §2
# CASKI = test: as above; details: Gynecologic cancer cell panel viability, ATPlite luminescence, 48 h; series mostly up to 57.5 µM
# Procedure, shortened: as §2
# Es-2 = test: as above; details: Gynecologic cancer cell panel viability, ATPlite luminescence, 48 h; series mostly up to 57.5 µM
# Procedure, shortened: as §2
# HeLa = test: as above; details: Gynecologic cancer cell panel viability, ATPlite luminescence, 48 h; series mostly up to 57.5 µM
# Procedure, shortened: as §2
# Hek293T = test: as above; details: Gynecologic cancer cell panel viability, ATPlite luminescence, 48 h, control line for the selectivity index; series mostly up to 57.5 µM
# Procedure, shortened: as §2
# JEG-3 = test: as above; details: Gynecologic cancer cell panel viability, ATPlite luminescence, 48 h; series mostly up to 57.5 µM
# Procedure, shortened: as §2
# OV90 = test: as above; details: Gynecologic cancer cell panel viability, ATPlite luminescence, 48 h; series mostly up to 57.5 µM
# Procedure, shortened: as §2
# PA-1 = test: as above; details: Gynecologic cancer cell panel viability, ATPlite luminescence, 48 h; series mostly up to 57.5 µM
# Procedure, shortened: as §2
# SKOV3 = test: as above; details: Gynecologic cancer cell panel viability, ATPlite luminescence, 48 h; series mostly up to 57.5 µM
# Procedure, shortened: as §2
# Tov-21-G = test: as above; details: Gynecologic cancer cell panel viability, ATPlite luminescence, 48 h; series mostly up to 57.5 µM
# Procedure, shortened: as §2
# Tov112D = test: as above; details: Gynecologic cancer cell panel viability, ATPlite luminescence, 48 h; series mostly up to 57.5 µM
# Procedure, shortened: as §2
# [1] = Drug repurposing screens with cells derived from glioblastoma tumor samples (AID 1345199); details: GBM patient neurospheres viability, ATP luminescence, 48 h; further: nearly all actives have a fitted effect of over 40% in size; further: potency means the concentration at half of the fitted maximal effect
# Procedure, shortened: (§3)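 Primary testing used CD133+ neurospheres from four GBM patients, seven concentrations, 48 h exposure and ATP-based viability; confirmation added three slower-growing patient lines.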
# astro = test: as above; details: viability, ATP luminescence, 48 h; series mostly up to 45.9 µM
# Procedure, shortened: as §3
# [2] = at 45.9 µM (top of the series), tumour line B
# [3] = at 45.9 µM (top of the series), tumour line D
# [4] = at 46 µM (top of the series), tumour line A
# [5] = at 46.1 µM (top of the series), tumour line C
# [6] = at 20 µM (top of the series), tumour line C
# [7] = at 21.2 µM (top of the series), tumour line B
# [8] = at 21.2 µM (top of the series), tumour line D
smiles,measurement,setting,value
NCCS(=O)(=O)O,Potency,MKL-1,inactive
same,Potency,MKL-2,inactive
same,outcome,NIH3T3,inactive
same,Potency,UISO,inactive
same,Potency,WaGa,inactive
same,Potency,C33A,inactive
same,Potency,CAOV3,inactive
same,Potency,CASKI,inactive
same,Potency,Es-2,inactive
same,Potency,HeLa,inactive
same,Potency,Hek293T,inactive
same,Potency,JEG-3,inactive
same,Potency,OV90,inactive
same,Potency,PA-1,inactive
same,Potency,SKOV3,inactive
same,Potency,Tov-21-G,inactive
same,Potency,Tov112D,inactive
same,"activity, negative = cell killing",[1]; [2],-27.3%
same,"activity, negative = cell killing",[1]; [3],-0.425%
same,"activity, negative = cell killing",[1]; [4],17.9%
same,"activity, negative = cell killing",[1]; [5],-20.3%
Cc1cc(C(C)(C)C)c(O)c(C)c1CC1=NCCN1,Potency,MKL-1,inactive
same,Potency,MKL-2,inactive
same,outcome,NIH3T3,inactive
same,Potency,UISO,inactive
same,Potency,WaGa,inactive
same,Potency,C33A,inactive
same,Potency,CAOV3,inactive
same,Potency,CASKI,inactive
same,Potency,Es-2,inactive
same,Potency,HeLa,inactive
same,Potency,Hek293T,inactive
same,Potency,JEG-3,inactive
same,Potency,OV90,inactive
same,Potency,PA-1,inactive
same,Potency,SKOV3,inactive
same,Potency,Tov-21-G,inactive
same,Potency,Tov112D,inactive
same,"activity, negative = cell killing",[1]; [2],-18.7%
same,"activity, negative = cell killing",[1]; [3],-26.9%
same,"activity, negative = cell killing",[1]; [5],5.76%
Cc1ccc(C(=O)Nc2ccc(S(=O)(=O)O)c3cc(S(=O)(=O)O)cc(S(=O)(=O)O)c23)cc1NC(=O)c1cccc(NC(=O)Nc2cccc(C(=O)Nc3cc(C(=O)Nc4ccc(S(=O)(=O)O)c5cc(S(=O)(=O)O)cc(S(=O)(=O)O)c45)ccc3C)c2)c1,Potency,MKL-1,inactive
same,Potency,MKL-2,inactive
same,outcome,NIH3T3,inactive
same,Potency,UISO,inactive
same,Potency,WaGa,inactive
same,Potency,C33A,inactive
same,Potency,CASKI,inactive
same,Potency,Es-2,inactive
same,Potency,HeLa,inactive
same,Potency,Hek293T,inactive
same,Potency,JEG-3,inactive
same,Potency,OV90,inactive
same,Potency,PA-1,inactive
same,Potency,SKOV3,inactive
same,Potency,Tov-21-G,inactive
same,Potency,Tov112D,inactive
same,"activity, negative = cell killing",[1]; [2],-18.8%
same,"activity, negative = cell killing",[1]; [3],-0.172%
same,"activity, negative = cell killing",[1]; [4],-24.3%
same,"activity, negative = cell killing",[1]; [5],-24.1%
Clc1ccc2nsnc2c1NC1=NCCN1,Potency,MKL-1,inactive
same,Potency,MKL-2,inactive
same,outcome,NIH3T3,inactive
same,Potency,UISO,inactive
same,Potency,WaGa,inactive
same,Potency,C33A,inactive
same,Potency,CASKI,inactive
same,Potency,Es-2,inactive
same,Potency,HeLa,inactive
same,Potency,Hek293T,inactive
same,Potency,JEG-3,inactive
same,Potency,OV90,inactive
same,Potency,PA-1,inactive
same,Potency,SKOV3,inactive
same,Potency,Tov-21-G,inactive
same,Potency,Tov112D,inactive
same,"activity, negative = cell killing",[1]; [2],-9.87%
same,"activity, negative = cell killing",[1]; [3],1.91%
same,"activity, negative = cell killing",[1]; [5],8.38%
CC(C)Cc1ccc(C(C)C(=O)O)cc1 (stereo not given),Potency,MKL-1,inactive
same,Potency,MKL-2,inactive
same,outcome,NIH3T3,inactive [at 17.4 µM]
same,Potency,UISO,inactive
same,Potency,WaGa,inactive
same,Potency,C33A,inactive
same,Potency,CASKI,inactive
same,Potency,Es-2,inactive
same,Potency,HeLa,inactive
same,Potency,Hek293T,inactive
same,Potency,JEG-3,inactive
same,Potency,OV90,inactive
same,Potency,PA-1,inactive
same,Potency,Tov-21-G,inactive
same,Potency,Tov112D,inactive
same,"activity, negative = cell killing",[1]; [2],-11.8%
same,"activity, negative = cell killing",[1]; [3],-6.13%
same,"activity, negative = cell killing",[1]; [4],-21.1%
same,"activity, negative = cell killing",[1]; [5],-7.76%
CN1CCC(=C2c3ccccc3C=Cc3ccccc32)CC1,Potency,MKL-1,inactive
same,Potency,MKL-2,16.8 µM (active)
same,outcome,NIH3T3,inactive
same,Potency,UISO,inactive
same,Potency,WaGa,26.6 µM (active)
same,Potency,C33A,inactive
same,Potency,CAOV3,inactive
same,Potency,CASKI,inactive
same,Potency,Es-2,inactive
same,Potency,HeLa,inactive
same,Potency,JEG-3,inactive
same,Potency,PA-1,inactive
same,Potency,SKOV3,inactive
same,Potency,Tov-21-G,inactive
same,Potency,Tov112D,inactive
same,"activity, negative = cell killing",[1]; [5],-12.4%
same,Potency,[1]; tumour line A,3.55 µM (active)
same,Potency,[1]; tumour line B,25.1 µM (active)
same,Potency,[1]; tumour line D,20 µM (active)
same,Potency,astro,17.8 µM (active)
Cc1ccccc1N1C(=O)c2cc(S(N)(=O)=O)c(Cl)cc2NC1C (stereo not given),Potency,MKL-1,inactive
same,Potency,MKL-2,inactive
same,outcome,NIH3T3,inactive
same,Potency,UISO,inactive
same,Potency,WaGa,inactive
same,Potency,C33A,inactive
same,Potency,CAOV3,inactive
same,Potency,CASKI,inactive
same,Potency,Es-2,inactive
same,Potency,HeLa,inactive
same,Potency,Hek293T,inactive
same,Potency,JEG-3,inactive
same,Potency,PA-1,inactive
same,Potency,SKOV3,inactive
same,Potency,Tov-21-G,inactive
same,Potency,Tov112D,inactive
same,"activity, negative = cell killing",[1]; [2],-0.853% and -2.25%
same,"activity, negative = cell killing",[1]; [3],16.5% and -1.42%
same,"activity, negative = cell killing",[1]; [4],-25.2%
same,"activity, negative = cell killing",[1]; [5],-19% and -29.3%
same,Potency,[1]; tumour line A,35.5 µM (active)
same,Potency,astro,inactive
NCCc1cnc[nH]1,Potency,MKL-1,inactive
same,Potency,MKL-2,inactive
same,outcome,NIH3T3,inactive
same,Potency,UISO,inactive
same,Potency,WaGa,inactive
same,Potency,C33A,inactive
same,Potency,CAOV3,inactive
same,Potency,CASKI,inactive
same,Potency,Es-2,inactive
same,Potency,HeLa,inactive
same,Potency,Hek293T,inactive
same,Potency,JEG-3,inactive
same,Potency,OV90,inactive
same,Potency,PA-1,inactive
same,Potency,SKOV3,inactive
same,Potency,Tov-21-G,inactive
same,Potency,Tov112D,inactive
same,"activity, negative = cell killing",[1]; [2],27.7%
same,"activity, negative = cell killing",[1]; [3],2.11%
same,"activity, negative = cell killing",[1]; [5],0.797%
COc1ccc(C2CNC(=O)C2)cc1OC1CCCC1 (stereo not given),Potency,MKL-1,inactive
same,Potency,MKL-2,inactive
same,outcome,NIH3T3,inactive
same,Potency,UISO,inactive
same,Potency,WaGa,inactive
same,Potency,C33A,inactive
same,Potency,CAOV3,inactive
same,Potency,CASKI,inactive
same,Potency,Es-2,inactive
same,Potency,HeLa,inactive
same,Potency,Hek293T,inactive
same,Potency,JEG-3,inactive
same,Potency,OV90,inactive
same,Potency,PA-1,inactive
same,Potency,SKOV3,inactive
same,Potency,Tov-21-G,inactive
same,Potency,Tov112D,inactive
same,"activity, negative = cell killing",[1]; [6],-0.6%
same,"activity, negative = cell killing",[1]; [7],-12.9%
same,"activity, negative = cell killing",[1]; [8],-16.7%
same,"activity, negative = cell killing","[1]; at 21.3 µM (top of the series), tumour line A",-26.3%
Cc1cc(C(C)(C)C)cc(C)c1CC1=NCCN1,Potency,MKL-1,inactive
same,Potency,MKL-2,inactive
same,outcome,NIH3T3,inactive
same,Potency,UISO,inactive
same,Potency,WaGa,inactive
same,Potency,C33A,inactive
same,Potency,CAOV3,inactive
same,Potency,CASKI,inactive
same,Potency,JEG-3,inactive
same,Potency,Tov-21-G,inactive
same,Potency,Tov112D,inactive
same,"activity, negative = cell killing",[1]; [6],-2.93%
same,"activity, negative = cell killing",[1]; [7],-9.52%
same,"activity, negative = cell killing",[1]; [8],-25.7%
CN(CCOc1ccc(NS(C)(=O)=O)cc1)CCc1ccc(NS(C)(=O)=O)cc1,Potency,MKL-1,inactive
same,Potency,MKL-2,inactive
same,outcome,NIH3T3,inactive
same,Potency,UISO,inactive
same,Potency,WaGa,inactive
same,Potency,C33A,inactive
same,Potency,CASKI,inactive
same,Potency,Es-2,inactive
same,Potency,HeLa,inactive
same,Potency,Hek293T,inactive
same,Potency,JEG-3,inactive
same,Potency,OV90,inactive
same,Potency,PA-1,inactive
same,Potency,SKOV3,inactive
same,Potency,Tov-21-G,inactive
same,Potency,Tov112D,inactive
same,"activity, negative = cell killing",[1]; [2],-5.75%
same,"activity, negative = cell killing",[1]; [3],-4.11%
same,"activity, negative = cell killing",[1]; [5],4.34%
